# Records with an inconclusive call do not appear. Active and inactive are the calls of the source. Rule for the calls: active = hit-call score of the fitted dose curve at least 0.9, where 1 is the maximum; inconclusive = response in the unintended direction; inactive = score below 0.9.
# Legend:
# [1] = biological target: rat Peripheral-type Benzodiazepine Receptor (PBR), Tspo (gene 24230) (UniProt P16257); test: NVS_MP_rPBR: NovaScreen (NVS) Membrane Protein Assay for rat Peripheral-type Benzodiazepine Receptor (PBR) (AID 2283335)
# Summary of the method: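 Single-concentration duplicate screening at 25 uM preceded concentration-series retesting of actives. Binding of a specific radioligand to rat kidney membrane PBR was read by filtration radiodetection after 1 h, with plate-wise positive and negative controls.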
# [2] = system: guinea pig Histamine Receptor (H2), gene 100729734; test: NVS_GPCR_gH2: NovaScreen (NVS) G Protein-Coupled Receptor Assay for guinea pig Histamine Receptor (H2) (AID 2283342)
# Summary of the method: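 Guinea pig striatal membrane preparation with specific radioligand; bound counts measured by filtration and scintillation 1 h post-dosing, DMSO as baseline. Chemicals passing a 25 uM duplicate screen were titrated to a 50 uM maximum.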
# [3] = biological target: Estrogen receptor (Homo sapiens) (UniProt P03372); test: OT_ER_ERaERa_1440: Odyssey Thera (OT) 24-hour HEK293T Protein-Complementation Assay for Estrogen Receptor-alpha/-alpha Homodimer (AID 2283349);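 note: hits raise fluorescence above DMSO for agonists and antagonists alike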
# Summary of the method: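 HEK293T, stable ERα LBD (aa 310-547) homodimer PCA; 24 h compound exposure; mean fluorescence intensity (nuclear for agonists, nuclear plus cytoplasmic for antagonists) vs vehicle; positive fitting direction, DMSO baseline.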
# [4] = biological target: Estrogen receptor (Homo sapiens) (UniProt P03372); test: OT_ER_ERaERa_0480: Odyssey Thera (OT) 8-hour HEK293T Protein-Complementation Assay for Estrogen Receptor-alpha/-alpha Homodimer (AID 2283351);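 note: rise in fluorescence from reassembled reporter fragments on ERα LBD homodimer in nucleus or whole cell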
# Summary of the method: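 Measures ERα LBD (aa 310-547) homodimer complementation in stably transfected HEK293T at 8 h post-dose, with fluorescence intensity quantified on a laser scanning cytometer relative to DMSO controls.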
# [5] = biological target: T1, Estrogen receptor (Homo sapiens) + Estrogen receptor beta (Homo sapiens) (UniProt P03372+Q92731); test: OT_ER_ERaERb_1440: Odyssey Thera (OT) 24-hour HEK293T Protein-Complementation Assay for Estrogen Receptor-alpha/-beta Homodimer (AID 2283356);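 note: heteromer of ER alpha and ER beta binding domains; hits raise reporter fluorescence and both agonists and antagonists give an increase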
# Summary of the method: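 HEK293T stably expressing a PCA of ER alpha LBD (aa 310-547) and ER beta LBD (aa 263-489). After 24 h compound exposure, mean fluorescence intensity in nucleus (agonists) or nucleus and cytoplasm (antagonists) measured by laser scanning cytometry versus vehicle.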
# [6] = biological target: Estrogen receptor beta (Homo sapiens) (UniProt Q92731); test: OT_ER_ERbERb_0480: Odyssey Thera (OT) 8-hour HEK293T Protein-Complementation Assay for Estrogen Receptor-beta/-beta Homodimer (AID 2283357);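 note: active means signal gain over DMSO baseline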
# Summary of the method: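 ER-beta LBD homodimer PCA stably expressed in HEK293T; 8 h compound exposure, then formaldehyde fixation and Draq5 staining. Gain in nuclear/cytoplasmic fluorescence intensity versus DMSO vehicle, read on laser scanning cytometer.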
# [7] = NVS_IC_rCaBTZCHL: NovaScreen (NVS) Ion Channel Assay for Calcium Channel, Type L, Benzothiazepine Site (CaBTZCHL) (AID 2283337)
# Summary of the method: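 Benzothiazepine-site binding was assessed in a tissue-derived, cell-free rat cortical membrane system. After 1.5 h exposure, radioactivity retained on filters was quantified by scintillation; positive and negative controls accompanied every plate.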
# NCBI gene 100848466 = test: NVS_NR_bPR: NovaScreen (NVS) Nuclear Receptor Binding Assay for bovine Progextron Receptor (PR) (AID 2283343);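 for AC50: actives lower bound radioligand signal below DMSO meaning displacement of the label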
# Summary of the method: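 Competitive radioligand binding with membranes from bovine uterus, scintillation read-out at 18 h post-dose. Compounds first tested in duplicate at 25 uM, then actives in concentration series; loss-of-signal relative to DMSO.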
# [8] = biological target: bovine Estrogen Receptor (ER), ESR1 (gene 407238) (UniProt P49884); test: NVS_NR_bER: NovaScreen (NVS) Nuclear Receptor Binding Assay for bovine Estrogen Receptor (ER) (AID 2283345);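 note: actives lower the bound radioligand count which means they displace the ER ligand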
# Summary of the method: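 Scintillation counting of displaced radioligand gave the readout; bovine uterine membrane extract supplied the receptor. Measured 18 h post-dose, normalized to DMSO baseline. Single 25 uM duplicate screen preceded concentration-response follow-up.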
# [9] = biological target: T1, Estrogen receptor (Homo sapiens) + Estrogen receptor beta (Homo sapiens); test: OT_ER_ERaERb_0480: Odyssey Thera (OT) 8-hour HEK293T Protein-Complementation Assay for Estrogen Receptor-alpha/-beta Heterodimer (AID 2283352)
# Summary of the method: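 HEK293T protein-fragment complementation assay of ER-alpha/ER-beta LBD heterodimerisation, read 8 h after dosing. Mean nuclear/cytoplasmic fluorescence intensity measured by laser scanning cytometry; gain of signal fitted relative to DMSO.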
# [10] = biological target: human Constitutive Androstane Receptor (CAR), NR1I3 (gene 9970) (UniProt Q14994); test: NVS_NR_hCAR_Antagonist: NovaScreen (NVS) Nuclear Receptor Binding Assay for human Constitutive Androstane Receptor Antagonism (CAR) (AID 2283344)
# Summary of the method: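 Single 25 uM duplicate primary screen, with concentration-series follow-up on actives. Cell-free binding format run in antagonist mode, TR-FRET signal taken 1 h post-dose; activity is signal loss relative to DMSO.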
# [11] = biological target: Androgen Receptor/SRC-1 Co-activator, AR (gene 367) (UniProt P10275); test: OT_AR_ARSRC1_0960: Odyssey Thera (OT) 16-hour HEK293T Protein-Complementation Assay for Androgen Receptor/SRC-1 Co-activator (AID 2283353);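 note: actives raise the signal above DMSO so potency reflects increased AR and SRC-1 complex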
# Summary of the method: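 Sixteen-hour cell assay: Venus halves fused to AR and SRC-1 in HEK293T report binding. Images at 488/635 nm give an N/C ratio in the 488 nm channel over ≥400 cells, analysed as signal increase over DMSO.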
# [12] = biological target: Androgen Receptor/SRC-1 Co-activator, AR (gene 367) (UniProt P10275); test: OT_AR_ARSRC1_0480: Odyssey Thera (OT) 8-hour HEK293T Protein-Complementation Assay for Androgen Receptor/SRC-1 Co-activator (AID 2283354);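 note: hits raise the complementation signal above DMSO so AC50 marks enhancers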
# Summary of the method: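 Reconstituted split-Venus YFP signal from AR–SRC-1 interaction, read by imaging 8 h post-dose in stable HEK293T lines. The 488 nm nucleus-to-cytoplasm ratio (≥400 cells/image) was fitted upward against DMSO.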
# [13] = biological target: rat Mineralocorticoid Receptor (MR), Nr3c2 (gene 25672) (UniProt P22199); test: NVS_NR_rMR: NovaScreen (NVS) Nuclear Receptor Binding Assay for rat Mineralocorticoid Receptor (MR) (AID 2283355)
# Summary of the method: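 Primary HTS ran in duplicate at a single 25 uM concentration, with concentration-series follow-up for actives. Receptor source: adrenalectomized rat brain supernatant, cell-free. Radioligand displacement read by scintillation at 24 h, relative to DMSO baseline.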
# [14] = biological target: chimpanzee Androgen Receptor (AR), AR (gene 747460) (UniProt O97775); test: NVS_NR_cAR: NovaScreen (NVS) Nuclear Receptor Binding Assay for chimpanzee Androgen Receptor (AR) (AID 2283346);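 note: radioligand displacement from AR measured by scintillation counting in a cell-free assay; a loss of bound radioligand signal versus DMSO counts as binding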
# Summary of the method: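 Cell-free competition binding with insect-cell (Sf9/Sf21) extracted chimpanzee AR; scintillation signal from lysate at 72 h. Screened in duplicate at 25 uM, then concentration-response for actives; fitting relative to DMSO.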
# [15] = biological target: bovine Gamma-Aminobutyric Acid Type A Receptor Agonist (GABAR Agonist), GABRA1 (gene 780973) (UniProt P08219); test: NVS_LGIC_bGABAR_Agonist: NovaScreen (NVS) Ligand-Gated Ion Channel Assay for bovine Gamma-Aminobutyric Acid Type A Receptor Agonist (GABAR Agonist) (AID 2283338)
# Summary of the method: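 Radioligand binding to bovine cerebellar membranes in agonist format, read by filter-based scintillation counting after 1 h. Primary screen in duplicate at 25 uM, with actives followed in concentration series. Gain of signal versus DMSO.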
# [16] = biological target: Bile acid receptor (Homo sapiens) (UniProt Q96RI1); test: NVS_NR_hFXR_Antagonist: NovaScreen (NVS) Nuclear Receptor Binding Assay for human Farnesoid X Receptor Antagonism (FXR) (AID 2283350)
# Summary of the method: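 Antagonist-format time-resolved FRET binding assay with extracted human receptor protein, read 1 hour after compound addition. Compounds first screened at 25 uM in duplicate, then actives tested in concentration series, with loss of signal relative to DMSO.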
# [17] = biological target: Bile acid receptor (Homo sapiens) (UniProt Q96RI1); test: NVS_NR_hFXR_Agonist: NovaScreen (NVS) Nuclear Receptor Binding Assay for human Farnesoid X Receptor Agonism (FXR) (AID 2283347)
# Summary of the method: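 Agonist-mode FXR assay read by time-resolved FRET 1 h after compound addition, using isolated human receptor protein without cells. Duplicate 25 uM single-point primary screen, concentration series for confirmed actives; DMSO as baseline.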
# Sequence of Estrogen receptor (Homo sapiens) (P03372 whole entry, looked up, the tested form may be a part): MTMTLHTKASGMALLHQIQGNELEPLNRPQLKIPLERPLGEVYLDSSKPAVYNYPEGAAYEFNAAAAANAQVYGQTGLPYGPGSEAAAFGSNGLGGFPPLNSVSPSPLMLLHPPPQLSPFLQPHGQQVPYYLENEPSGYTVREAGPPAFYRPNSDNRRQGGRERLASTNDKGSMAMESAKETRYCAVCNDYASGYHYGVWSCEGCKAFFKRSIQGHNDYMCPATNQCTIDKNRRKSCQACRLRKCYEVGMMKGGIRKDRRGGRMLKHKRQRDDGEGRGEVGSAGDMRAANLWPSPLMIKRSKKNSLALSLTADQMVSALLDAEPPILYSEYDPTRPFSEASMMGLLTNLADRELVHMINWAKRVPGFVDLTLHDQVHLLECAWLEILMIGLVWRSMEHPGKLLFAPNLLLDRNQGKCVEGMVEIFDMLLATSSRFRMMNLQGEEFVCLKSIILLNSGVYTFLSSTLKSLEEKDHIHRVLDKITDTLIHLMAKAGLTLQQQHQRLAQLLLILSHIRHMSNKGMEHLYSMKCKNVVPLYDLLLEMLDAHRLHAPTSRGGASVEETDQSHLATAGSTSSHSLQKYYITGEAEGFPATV
# T1 sequence (P03372 whole entry, looked up, the tested form may be a part): as above
# T1 sequence (Q92731 whole entry, looked up, the tested form may be a part): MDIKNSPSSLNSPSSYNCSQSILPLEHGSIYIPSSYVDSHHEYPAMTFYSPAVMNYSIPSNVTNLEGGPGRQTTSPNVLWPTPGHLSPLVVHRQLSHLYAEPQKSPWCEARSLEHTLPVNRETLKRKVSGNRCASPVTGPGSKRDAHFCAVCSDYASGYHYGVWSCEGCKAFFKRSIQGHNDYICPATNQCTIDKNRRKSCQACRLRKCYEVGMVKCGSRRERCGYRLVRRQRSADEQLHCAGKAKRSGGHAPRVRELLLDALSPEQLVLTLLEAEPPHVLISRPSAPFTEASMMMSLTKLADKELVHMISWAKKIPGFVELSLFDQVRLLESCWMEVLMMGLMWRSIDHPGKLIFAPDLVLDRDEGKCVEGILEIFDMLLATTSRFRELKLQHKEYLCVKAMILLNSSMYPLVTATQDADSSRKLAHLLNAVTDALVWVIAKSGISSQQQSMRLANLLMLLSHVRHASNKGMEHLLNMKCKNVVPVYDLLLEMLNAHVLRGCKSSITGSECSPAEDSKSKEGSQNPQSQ
# Sequence of rat Peripheral-type Benzodiazepine Receptor (PBR), Tspo (gene 24230) (P16257 whole entry, looked up): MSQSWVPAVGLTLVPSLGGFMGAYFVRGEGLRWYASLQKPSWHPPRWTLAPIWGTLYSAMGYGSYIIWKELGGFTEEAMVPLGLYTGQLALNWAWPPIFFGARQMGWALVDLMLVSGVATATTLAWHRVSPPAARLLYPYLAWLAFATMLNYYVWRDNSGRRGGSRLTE
# Sequence of Androgen Receptor/SRC-1 Co-activator, AR (gene 367) (P10275 whole entry, looked up, the tested form may be a part): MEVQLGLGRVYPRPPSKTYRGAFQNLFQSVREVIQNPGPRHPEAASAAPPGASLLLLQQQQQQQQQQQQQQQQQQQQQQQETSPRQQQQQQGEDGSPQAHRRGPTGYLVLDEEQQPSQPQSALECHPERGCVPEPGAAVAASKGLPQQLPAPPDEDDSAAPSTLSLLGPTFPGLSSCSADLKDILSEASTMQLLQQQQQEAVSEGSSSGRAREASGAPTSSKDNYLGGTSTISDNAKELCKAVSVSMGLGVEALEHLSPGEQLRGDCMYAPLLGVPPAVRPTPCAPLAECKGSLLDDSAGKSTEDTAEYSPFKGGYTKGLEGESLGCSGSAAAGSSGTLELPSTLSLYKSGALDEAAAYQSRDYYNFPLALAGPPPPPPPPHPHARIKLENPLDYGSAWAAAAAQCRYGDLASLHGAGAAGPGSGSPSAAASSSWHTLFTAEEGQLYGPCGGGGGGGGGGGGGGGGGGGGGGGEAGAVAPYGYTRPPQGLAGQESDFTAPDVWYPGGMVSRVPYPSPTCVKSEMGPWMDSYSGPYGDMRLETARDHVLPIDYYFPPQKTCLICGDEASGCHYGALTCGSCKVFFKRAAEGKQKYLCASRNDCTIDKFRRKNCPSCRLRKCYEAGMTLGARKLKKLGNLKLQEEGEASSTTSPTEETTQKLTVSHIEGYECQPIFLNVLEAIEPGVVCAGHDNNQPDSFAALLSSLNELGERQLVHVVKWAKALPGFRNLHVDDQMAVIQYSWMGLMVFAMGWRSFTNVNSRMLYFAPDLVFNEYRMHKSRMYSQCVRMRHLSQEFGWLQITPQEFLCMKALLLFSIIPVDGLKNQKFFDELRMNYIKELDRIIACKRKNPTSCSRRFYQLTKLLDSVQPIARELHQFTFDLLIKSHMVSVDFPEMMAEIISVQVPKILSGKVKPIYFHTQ
# Sequence of chimpanzee Androgen Receptor (AR), AR (gene 747460) (O97775 whole entry, looked up): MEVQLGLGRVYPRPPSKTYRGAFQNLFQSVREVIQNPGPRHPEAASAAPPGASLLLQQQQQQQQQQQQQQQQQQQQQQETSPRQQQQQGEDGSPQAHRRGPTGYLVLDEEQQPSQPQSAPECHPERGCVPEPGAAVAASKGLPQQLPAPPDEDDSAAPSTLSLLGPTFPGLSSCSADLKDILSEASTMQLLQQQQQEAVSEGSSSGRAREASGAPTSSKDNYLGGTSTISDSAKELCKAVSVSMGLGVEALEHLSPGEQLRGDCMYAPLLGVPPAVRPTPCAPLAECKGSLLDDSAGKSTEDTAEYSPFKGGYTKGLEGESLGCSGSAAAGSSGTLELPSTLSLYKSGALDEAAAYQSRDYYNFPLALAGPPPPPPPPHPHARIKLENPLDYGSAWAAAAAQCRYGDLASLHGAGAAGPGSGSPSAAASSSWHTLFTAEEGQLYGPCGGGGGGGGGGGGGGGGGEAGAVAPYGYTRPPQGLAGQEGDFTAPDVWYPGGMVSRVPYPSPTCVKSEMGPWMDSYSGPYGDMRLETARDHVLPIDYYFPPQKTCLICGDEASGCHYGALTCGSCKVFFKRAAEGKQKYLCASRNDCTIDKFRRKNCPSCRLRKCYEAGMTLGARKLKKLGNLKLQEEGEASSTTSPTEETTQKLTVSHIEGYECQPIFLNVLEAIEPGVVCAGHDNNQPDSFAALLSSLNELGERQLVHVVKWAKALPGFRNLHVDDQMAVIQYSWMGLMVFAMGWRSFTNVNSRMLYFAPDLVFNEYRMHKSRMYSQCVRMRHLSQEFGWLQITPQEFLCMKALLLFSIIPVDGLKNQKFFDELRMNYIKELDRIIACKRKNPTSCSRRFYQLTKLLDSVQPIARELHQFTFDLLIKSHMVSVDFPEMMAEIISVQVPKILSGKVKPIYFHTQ
# Sequence of bovine Estrogen Receptor (ER), ESR1 (gene 407238) (P49884 whole entry, looked up): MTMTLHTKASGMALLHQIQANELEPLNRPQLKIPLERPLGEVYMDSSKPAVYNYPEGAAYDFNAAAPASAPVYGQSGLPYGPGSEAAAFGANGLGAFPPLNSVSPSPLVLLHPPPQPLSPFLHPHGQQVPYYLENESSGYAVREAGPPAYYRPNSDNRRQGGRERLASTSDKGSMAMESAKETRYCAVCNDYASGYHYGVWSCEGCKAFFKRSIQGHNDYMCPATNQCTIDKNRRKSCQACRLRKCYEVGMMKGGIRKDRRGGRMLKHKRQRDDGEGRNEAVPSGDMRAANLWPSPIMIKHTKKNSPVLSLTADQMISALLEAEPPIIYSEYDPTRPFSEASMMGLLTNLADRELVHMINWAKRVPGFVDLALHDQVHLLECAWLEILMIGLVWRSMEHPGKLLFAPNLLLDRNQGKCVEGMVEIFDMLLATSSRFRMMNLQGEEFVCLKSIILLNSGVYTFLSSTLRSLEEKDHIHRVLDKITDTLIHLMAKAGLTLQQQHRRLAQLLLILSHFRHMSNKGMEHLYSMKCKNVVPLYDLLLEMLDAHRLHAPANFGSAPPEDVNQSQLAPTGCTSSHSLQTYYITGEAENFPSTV
# Sequence of Estrogen receptor beta (Homo sapiens) (Q92731 whole entry, looked up, the tested form may be a part): as the sequence (Q92731 whole entry, looked up, the tested form may be a part) above
# Sequence of human Constitutive Androstane Receptor (CAR), NR1I3 (gene 9970) (Q14994 whole entry, looked up): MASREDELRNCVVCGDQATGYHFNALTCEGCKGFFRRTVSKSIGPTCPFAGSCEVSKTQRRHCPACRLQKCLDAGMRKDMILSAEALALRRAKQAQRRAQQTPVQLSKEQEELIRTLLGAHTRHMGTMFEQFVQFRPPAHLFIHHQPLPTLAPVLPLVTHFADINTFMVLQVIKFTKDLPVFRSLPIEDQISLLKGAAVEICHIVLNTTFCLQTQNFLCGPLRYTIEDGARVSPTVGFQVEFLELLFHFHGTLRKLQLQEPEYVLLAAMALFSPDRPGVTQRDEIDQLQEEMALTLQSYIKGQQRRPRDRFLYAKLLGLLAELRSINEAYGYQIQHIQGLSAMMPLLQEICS
# Sequence of Bile acid receptor (Homo sapiens) (Q96RI1 whole entry, looked up): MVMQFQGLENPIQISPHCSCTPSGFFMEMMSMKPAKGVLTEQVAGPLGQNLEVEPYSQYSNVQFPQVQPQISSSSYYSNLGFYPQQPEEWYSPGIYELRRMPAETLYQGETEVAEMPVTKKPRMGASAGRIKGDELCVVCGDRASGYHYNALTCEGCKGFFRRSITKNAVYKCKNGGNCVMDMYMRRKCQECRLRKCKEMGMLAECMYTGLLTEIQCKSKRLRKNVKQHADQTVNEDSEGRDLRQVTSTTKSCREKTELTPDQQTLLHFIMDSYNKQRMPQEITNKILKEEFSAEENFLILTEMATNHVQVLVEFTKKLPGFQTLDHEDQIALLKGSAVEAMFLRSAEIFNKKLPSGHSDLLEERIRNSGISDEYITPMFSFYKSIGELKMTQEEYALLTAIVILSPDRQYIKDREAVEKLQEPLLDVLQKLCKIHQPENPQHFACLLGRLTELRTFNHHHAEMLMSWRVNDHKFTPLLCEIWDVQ
smiles,measurement,setting,value
CCNP(=S)(OC)O/C(C)=C/C(=O)OC(C)C (centres undefined),AC50,[1],11.8 µM (active)
same,AC50,[2],16.1 µM (active)
same,outcome,[3],inactive
same,outcome,[4],inactive
same,outcome,[5],inactive
same,outcome,[6],inactive
CCCN(CC)CC1COC2(CCC(C(C)(C)C)CC2)O1 (centres undefined),AC50,[7],9.84 µM (active)
same,AC50,[2],9.65 µM (active)
same,outcome,[4],inactive
same,AC50,[5],32.2 µM (active)
same,outcome,[6],inactive
CC1(C)C(C=C(Cl)Cl)C1C(=O)OC(C#N)c1cccc(Oc2ccccc2)c1 (centres undefined),AC50,[1],5.01 µM (active)
same,outcome,NCBI gene 100848466,inactive
same,outcome,[8],inactive
same,outcome,[4],inactive
same,outcome,[9],inactive
same,outcome,[5],inactive
same,outcome,[6],inactive
CSC(=O)c1c(C(F)F)nc(C(F)(F)F)c(C(=O)SC)c1CC(C)C,outcome,[2],inactive
same,outcome,[4],inactive
same,AC50,[9],31.9 µM (active)
same,AC50,[5],31 µM (active)
same,AC50,[6],18.1 µM (active)
CC(C)Oc1cccc(NC(=O)c2ccccc2C(F)(F)F)c1,AC50,[1],0.28 µM (active)
same,outcome,[10],inactive
same,outcome,[8],inactive
same,outcome,[3],inactive
same,outcome,[9],inactive
same,outcome,[5],inactive
CCN(CC)c1nc(C)cc(OP(=S)(OC)OC)n1,AC50,[1],0.467 µM (active)
same,AC50,NCBI gene 100848466,18.5 µM (active)
same,outcome,[4],inactive
same,AC50,[9],19.9 µM (active)
same,AC50,[5],34.9 µM (active)
same,AC50,[6],30.7 µM (active)
Cn1c(-c2ccccc2)cc(-c2ccccc2)[n+]1C,AC50,[7],33.3 µM (active)
same,outcome,[2],inactive
same,outcome,[4],inactive
same,outcome,[9],inactive
same,outcome,[6],inactive
Cc1nc(N(C)C)nc(OC(=O)N(C)C)c1C,AC50,[1],19 µM (active)
same,outcome,[4],inactive
same,outcome,[9],inactive
same,outcome,[5],inactive
same,outcome,[6],inactive
O=C(Nc1ccccc1-c1ccc(Cl)cc1)c1cccnc1Cl,outcome,[1],inactive
same,outcome,[4],inactive
same,outcome,[9],inactive
same,outcome,[5],inactive
same,outcome,[6],inactive
COc1ccc(-c2ccccc2)cc1NNC(=O)OC(C)C,AC50,[1],0.0966 µM (active)
same,outcome,[3],inactive
same,outcome,[9],inactive
same,outcome,[11],inactive
same,outcome,[12],inactive
same,outcome,[13],inactive
same,outcome,[5],inactive
same,outcome,[6],inactive
CCN(CC)C(=O)C(C)Oc1cccc2ccccc12 (centres undefined),AC50,[1],0.125 µM (active)
same,AC50,[10],34.2 µM (active)
same,AC50,[14],11.5 µM (active)
same,outcome,[4],inactive
same,outcome,[9],inactive
same,outcome,[5],inactive
same,outcome,[6],inactive
Nc1cnn(-c2ccccc2)c(=O)c1Cl,outcome,[15],inactive
same,outcome,[3],inactive
same,outcome,[4],inactive
same,outcome,[9],inactive
same,outcome,[5],inactive
same,outcome,[6],inactive
COC(=O)N(C(=O)N1CO[C@@]2(C(=O)OC)Cc3cc(Cl)ccc3C2=N1)c1ccc(OC(F)(F)F)cc1,outcome,[1],inactive
same,outcome,[14],inactive
same,outcome,[3],inactive
same,outcome,[4],inactive
same,outcome,[9],inactive
same,outcome,[11],inactive
same,outcome,[12],inactive
same,outcome,[5],inactive
same,outcome,[6],inactive
CCOP(=O)(OCC)Oc1nc(Cl)c(Cl)cc1Cl,AC50,[1],1.6 µM (active)
same,AC50,[10],16.1 µM (active)
same,outcome,[4],inactive
same,outcome,[9],inactive
same,AC50,[11],33.2 µM (active)
same,outcome,[12],inactive
same,outcome,[5],inactive
same,outcome,[6],inactive
O=C1C2CC=CCC2C(=O)N1SC(Cl)(Cl)Cl (centres undefined),outcome,[1],inactive
same,outcome,NCBI gene 100848466,inactive
same,outcome,[10],inactive
same,outcome,[4],inactive
same,outcome,[9],inactive
same,outcome,[5],inactive
CN=C=S,outcome,[10],inactive
same,outcome,[8],inactive
same,outcome,[4],inactive
CC(C)=CC1C(C(=O)OCc2coc(Cc3ccccc3)c2)C1(C)C (centres undefined),outcome,[1],inactive
same,AC50,NCBI gene 100848466,25 µM (active)
same,outcome,[10],inactive
same,outcome,[8],inactive
same,outcome,[4],inactive
CCOP(=S)(OCC)Oc1nc(Cl)n(C(C)C)n1,AC50,[1],12.9 µM (active)
same,outcome,[3],inactive
same,outcome,[4],inactive
COP(=S)(OC)Oc1ccc([N+](=O)[O-])c(C)c1,outcome,[1],inactive
same,AC50,NCBI gene 100848466,14.8 µM (active)
same,outcome,[10],inactive
same,outcome,[8],inactive
same,AC50,[14],5.29 µM (active)
same,outcome,[3],inactive
same,outcome,[16],inactive
same,outcome,[4],inactive
same,outcome,[9],inactive
same,outcome,[5],inactive
same,outcome,[6],inactive
O=c1n(Cl)c(=O)n(Cl)c(=O)n1Cl,outcome,[8],inactive
CS(=O)(=O)c1cc(C(F)(F)F)ccc1C(=O)c1cnoc1C1CC1,outcome,[8],inactive
CCOc1nc(F)cc2nc(S(=O)(=O)Nc3c(Cl)cccc3Cl)nn12,outcome,[17],inactive
